# A selection: hits, their analogues and other compounds. The true share with any hit is near 6.8%.
# NADH enzymes: inhibitors of PK/LDH coupling enzymes, profiling panel, artefact control, biochemical, MLSMR library | IC50, µM (top dose mostly 10 µM), without a hit: top-dose inhibition | coupled PK/LDH NADH assays, four targets | hit rate 0.02% among 65,000;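 active means single-dose screening hits from any of four coupled enzyme assays that gave an IC50 when retested across doses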;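 further: the DPM-DC format reads NADH fluorescence rather than 340 nm absorbance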
# Abs 340nm: compound light absorbance at 340 nm, profiling panel, artefact control, biochemical, MLSMR library, data from PS, PMK, MK assays | compound absorbance at 340 nm, fold over control | fold change at 10 µM | 65,000 tested, under 10 active | AID 708, 2007;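 active means at 10 µM dose, initial 340 nm absorbance at least 2 fold that of control wells; inactive means change under 2 fold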;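 further: initial absorbance extrapolated from kinetic A340 decline of NADH oxidation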
# DPM-DC inhibit: S. pneumoniae DPM-DC inhibitors, primary screen, biochemical, PK/LDH-coupled NADH fluorescence; diphosphomevalonate decarboxylase (Streptococcus pneumoniae D39); calls only at 10 µM; hit rate 0.49% among 65,000; purified DPM-DC; AID 556, 2006;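 active means the 320 compounds with the highest percent inhibition in the single-dose primary screen, excluding strongly autofluorescent ones, cut at about 32% in these data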;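 further: kinetic rate of NADH fluorescence loss reporting ADP formed by the decarboxylase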
# Spn MK inh: S. pneumoniae MK inhibitors, primary screen, biochemical, PK/LDH-coupled NADH absorbance; mevalonate kinase [Streptococcus pneumoniae D39]; purified MK, PK/LDH-coupled NADH absorbance 340 nm; inhibition, % at 10 µM; hit rate 0.48% among 65,000; AID 555, 2006;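 active means ranked among the strongest by inhibition in the single 10 µM screen, a fixed top-ranked set picked for dose follow-up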
# Fluor 339 460: intrinsic fluorescence of library compounds, ex339/em460 – biochemical, MLSMR library, data from DPM-DC assay, artefact control, profiling panel | hit rate 5.5% among 65,000 | compound autofluorescence, ex339/em460 nm, NADH buffer; hits give high values; 1 = no-compound wells, NADH background | fluorescence fold increase at 10 µM;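 active means at 10 µM, mean starting fluorescence two-fold or more over control wells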;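 further: signal is the first read of a kinetic run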
# PMK inhibit: S. pneumoniae PMK inhibitors, primary screen, biochemical, mevalonate pathway, pilot trial included. inhibition, % at 10 µM. phosphomevalonate kinase (Streptococcus pneumoniae D39). hit rate 0.49% among 65,000. purified PMK, PK/LDH-coupled NADH absorbance 340 nm. AID 539, 2006;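 active means top-ranked compounds by inhibition in the single 10 µM screen, taking a fixed number of the strongest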;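 further: 0% = full reaction with DMSO carrier and 100% = background rate without enzyme reaction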
# * = called active by the depositor; i = inactive; nt = not tested or not shown; + = active, no number.
SMILES,NADH enzymes,Abs 340nm,DPM-DC inhibit,Spn MK inh,Fluor 339 460,PMK inhibit
COc1ccc(CNC(=O)c2cnc3scc(C)n3c2=O)cc1,9%,1.2,nt,5,2.1*,13
COCCNc1oc(-c2ccc(F)cc2)nc1C#N,3%,1.1,nt,0,2.4*,5
CCOC(=O)c1ccc(CNC(=O)Cn2nnc(-c3ccc(C)cc3)n2)o1,3%,1,i,0,1,10
CCCOCCOC(=O)c1[nH]c2c(c1C)C(=O)CC(c1cc(OC)ccc1OC)C2 (stereo not given),10%,1,i,21,1.1,8
C=CCc1ccc(OCC(O)CN2CCCCC2C)c(OC)c1 (stereo not given),5%,1,i,3,1,11
COc1ccccc1NC(=O)N(Cc1cc2cc(OC)c(OC)cc2[nH]c1=O)CC1CCCO1 (stereo not given),11%,1.1,i,0,2.7*,8
CC(C)NC(=O)Cn1nnc(-c2ccc(Cl)cc2)n1,6%,1,i,7,1.1,11
CCOC(=O)CNC(=O)c1cnn2cccnc12,13%,1.1,i,17,2.3*,4
CCOc1ccccc1CNc1ccc(N2CCOCC2)c(C(=O)O)c1,5%,1,i,3,2.2*,0
CC(C)OCCCNC(=O)c1c(N)n(/N=C/c2ccccn2)c2nc3ccccc3nc12,4%,1.1,i,2,1.4,3
CCOC(=O)N1CCC(NC(=O)C2CCN(c3ccc(N4CCOCC4)nn3)CC2)CC1,5%,1,nt,1,4.9*,9
c1cc(-c2nnc(-c3ccncc3)o2)ccn1,2%,1,i,7,1.1,0
O=S(=O)(Nc1ccc(-c2nc3cccnc3s2)cc1)c1cccs1,10%,1.3,nt,5,2.1*,14
O=C(NC1CCCCC1)c1cc(-c2ccco2)on1,6%,0.98,i,0,1.1,17
CCOc1ccccc1Oc1coc2cc(OC(=O)c3ccco3)ccc2c1=O,6%,1.1,i,9,1.5,0
CN(C)c1ccc(CN2CCCCCC2)cc1,6%,1,i,3,1,14
CCc1ccc(N(CC(=O)Nc2ccc(OC)cc2OC)S(C)(=O)=O)cc1,7%,1,i,13,1.1,7
O=S(=O)(CCN(CCS(=O)(=O)C(F)(F)F)CC1CCCO1)C(F)(F)F (stereo not given),4%,1,i,3,1.1,9
COc1cccc(CN2CCN(C(=O)c3cccc(F)c3)CC2)c1,17%,1.1,i,51*,1,0
CCOC(=O)c1c(NC(=O)c2cccs2)sc2c1CCN(C(=O)OCC)C2,2%,1,nt,0,2*,10
CCOc1ccc(OCC)c(NC(=O)CN2CCN(c3cccc(C)c3)CC2)c1,24%,1.1,i,71*,1.1,0
Nc1nc2sc3c(c2cc1C(=O)N1CCOCC1)CCCC3,15%,1,nt,28,2.2*,1
CCOC(=O)CSC1=C(C#N)C(C)C2=C(CCCC2=O)N1 (stereo not given),4%,1.1,i,7,1.2,6
CCCn1cnc2c(cnn2-c2ccc(F)cc2)c1=O,4%,0.97,i,6,1,27*
CCOC(=O)c1c(NC(=O)c2nn(CC)cc2Br)sc2c1CCCCC2,0%,1.1,nt,0,3.6*,0
SMILES,NADH enzymes,Abs 340nm,DPM-DC inhibit,Spn MK inh,Fluor 339 460,PMK inhibit
COc1ccc(-c2nnc(SCC(=O)NC(C)c3ccccc3)o2)cc1 (stereo not given),2%,1,i,11,1.1,9
CN(C)CCCNc1oc(-c2ccccc2)nc1C#N,5%,1.1,nt,4,2.1*,5
Cc1nn(-c2ccccc2)c2sc(C(=O)N(CC(=O)NC3CCCC3)Cc3ccco3)cc12,3%,1.1,i,9,1.2,1
Cc1ccc(C(=O)Nc2sc3c(c2C(=O)O)CCCCC3)o1,7%,1.2,i,0,1.1,14
COc1ccc(C(=O)COC(=O)CCn2nnc(-c3cccs3)n2)cc1,3%,0.99,i,8,1,3
COc1cc2c(cc1OC)-c1cc(NC3CCCCCCC3)nc(=O)n1CC2,11%,1.1,i,3,2.4*,12
Cc1csc(NC(=O)CSc2nnc(-c3ccoc3C)n2Cc2ccco2)n1,4%,1,i,5,1.1,8
CCOC(=O)/C=C/S(=O)(=O)c1ccc(NC(C)=O)cc1,4%,1,i,2,1.1,9
O=C(O)Cn1c(-c2ccccc2)nc2ccccc21,8%,1,i,9,1,15
O=C(Nc1ccccc1)N(CCCN1CCOCC1)Cc1cc2cc3c(cc2[nH]c1=O)OCCO3,5%,1,nt,12,2.5*,13
CC(C)NC(=O)CN(CCc1ccccc1)S(C)(=O)=O,5%,1,i,11,1.1,0
Cc1cc(N2CCN(c3ccccc3)CC2)n2c(n1)nc1ccccc12,9%,1,i,14,1.6,9
C=CCOc1cccc(C2C(C(=O)c3ccc(C)o3)=C(O)C(=O)N2c2nccs2)c1 (stereo not given),3%,1.1,i,5,1.2,3
Nc1c(C(=O)NC2CCCC2)c2nc3ccccc3nc2n1/N=C/c1cccnc1,15%,1.2,+,0,3.2*,0
Cc1ccc(-c2nn3c(C)nnc3s2)cc1NCc1c(F)cccc1Cl,14%,1.1,i,6,2.3*,6
CC(C)Cn1c(-c2cccs2)nc2nc3ccccc3nc21,1%,1.1,nt,0,3.9*,2
CC(C)Cn1nc(NS(=O)(=O)c2ccccc2)c2cc3ccccc3nc21,1%,1,i,2,1.2,0
COC(=O)c1ccc(OCC(=O)Nc2nn(-c3ccccc3)nc2C(N)=O)cc1,15%,1,i,14,2.2*,12
CCC1SC2=NC(C)=C(C(=O)OC)C(c3cccs3)N2C1=O (stereo not given),10%,1.1,i,16,1.1,14
CCOC(=O)N1CCC(NC(=O)Cn2c3c(c(-c4ccccc4Cl)cc2=O)CCC3)CC1,4%,1,nt,9,2.2*,11
Cc1c(S(=O)(=O)Nc2cccc(Cl)c2)c(=O)n(C)c(=O)n1C,18%,1.1,i,55*,0.99,0
Cc1cccc(N=c2oc3cc(O)ccc3cc2C(N)=O)c1,8%,1.1,i,6,3.7*,0
CCOc1ccc2[nH]c(=O)c(=O)[nH]c2c1,12%,1.1,i,16,2.2*,4

# Bioassay records (PubChem)
